HepG2 tox – HepG2 cytotoxicity, counter-screen for TGF-b inhibitors. HepG2 CAGA-GFP viability, ATP luminescence, 18 h. Potency, µM (doses to about 46.1 µM), hits mostly cytotoxic. AID 588856. 0.76% of 410,000 active
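HepG2 CAGA-GFP cells (1000/well, DMEM with 1% FBS) received compound, then TGF-beta at 500 pg/mL final, and were incubated 18 hours at 37 degrees C. Viability was read by CellTiter-Glo luminescence. Media-only wells were set as complete cell-killing and DMSO as no toxicity.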
S2 tox – reduces viability in counter-screen for ATXN expression inhibitors; S2 cells (HEK-293 line with an ATXN2-luciferase reporter) viability, CellTiter-Fluor protease fluorescence, 24 h; AID 651635; Potency, µM (doses to about 56.7 µM), hits mostly cytotoxic; 0.49% of 400,000 active; note: nearly all actives have a fitted effect of over 40% in size
ATXN2 expr inh – inhibitors of ATXN2 expression; HEK-293 ATXN2-luciferase reporter, luminescence, 24 h; Potency, µM (titrated, usually from 57 µM), hits mostly inhibitors; 0.72% of 360,000 active; AID 1745845; note: nearly all actives have a fitted effect of over 55% in size
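ATXN2-luciferase reporter cells (luciferase flanked by upstream and downstream ATXN2 gene portions) were treated 24 h at 37 °C with compounds at up to 57 uM. SteadyGlo luminescence gave expression; GF-AFC fluorescence gave viability.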
DT40 TDP1 no CPT – qHTS for Inhibitors of human tyrosyl-DNA phosphodiesterase 1 (TDP1): qHTS in cells in absence of CPT; DT40 Tdp1-/- hTDP1 cells, no CPT, ATP luminescence, 48 h; Potency, µM (doses to about 46.2 µM), usual class: inhibitors; 15% of 420,000 active; note: nearly all actives have a fitted effect of over 55% in size
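No-CPT arm: Tdp1-/-;hTDP1 DT40 cells (400/well) plus compounds, incubated ≥48 hr at 37 °C. Readout CellTiter-Glo luminescence.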
TGFb SMAD3 inh – inhibitors of TGF-b signaling; HepG2 CAGA-GFP TGF-b/SMAD3 reporter, GFP fluorescence, 18 h; TGF-beta stimulated, 500 pg/mL final; Potency, µM (top dose mostly 46.1 µM), hits mostly inhibitors; 1.2% of 410,000 active; note: nearly all actives have a fitted effect of over 65% in size
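GFP signal (ex488/em500-530) from TGF-beta-stimulated HEPG2 CAGA-GFP cells, 500 pg/mL final, 18 h at 37 degrees C in DMEM plus 1% FBS, normalized to unstimulated and DMSO-stimulated controls.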
TDP1 cell CPT – growth inhibition of DT40 Tdp1-/-;hTDP1 cells with camptothecin (screen for TDP1 inhibitors). chicken DT40 Tdp1-/-;hTDP1 cells + 20 nM CPT, ATP luminescence, 48 h. 12% of 420,000 active. Potency, µM (top dose mostly 46.2 µM), usual class: inhibitors; note: nearly all actives have a fitted effect of over 55% in size
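Chicken DT40 Tdp1-/- cells complemented with human TDP1, 400 cells/well, exposed to compounds plus 20 nM camptothecin for at least 48 h at 37 C; viability read as ATP content by CellTiter-Glo luminescence.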
Of the large screens only hits and unclear results are named; the others gave an inactive call. Most compounds without a hit are left out; they make up all but 17% or so of the library. Calls come from the whole dose curve; as a rule, active = well fitted curve in the direction sought with a large enough effect; inconclusive = small, poorly fitted or top-dose-only effect, or another doubt; inactive = no such curve, though single readings can be large; an effect the other way counts as inactive or inconclusive.

CCC(=O)Nc1ccc(NC(=S)NC(=O)/C=C/c2ccccc2)cc1	S2 tox inconclusive, DT40 TDP1 no CPT 7.3µM, TDP1 cell CPT inconclusive
CCOc1ccc(NC(=O)CSc2ccc(-c3ccccn3)nn2)cc1	DT40 TDP1 no CPT inconclusive, TDP1 cell CPT inconclusive
CCOC(=O)C1=CCN(S(=O)(=O)c2ccc(C)cc2)C1c1cccc2ccccc12 (stereo unspecified)	DT40 TDP1 no CPT inconclusive, TDP1 cell CPT inconclusive
CC1CC(=O)N(CC(=O)NC2CCCCC2)c2ccccc2S1 (stereo unspecified)	none
CC(C)N(C(=O)COC(=O)c1ccccc1C(=O)c1ccc(Cl)c([N+](=O)[O-])c1)C(C)C	ATXN2 expr inh inconclusive, DT40 TDP1 no CPT inconclusive, TDP1 cell CPT inconclusive
CCOC(=O)c1c(C)oc2c1c(C(c1cccnc1)N1CCOCC1)c(O)c1ccccc12 (stereo unspecified)	ATXN2 expr inh inconclusive, DT40 TDP1 no CPT 18µM, TDP1 cell CPT inconclusive (no result: S2 tox)
COc1cc(/C=N/NC(=O)c2ccccc2O)ccc1OCC(=O)Nc1ccccc1	S2 tox inconclusive, DT40 TDP1 no CPT inconclusive, TDP1 cell CPT inconclusive
O=C1Nc2ccccc2-c2nnnn2C1N1CCCCC1 (stereo unspecified)	none (no result: HepG2 tox, S2 tox, ATXN2 expr inh, TGFb SMAD3 inh)
Cc1[nH][nH]c(=O)c1C(c1c(C)[nH][nH]c1=O)c1cn(Cc2ccc(F)cc2)c2ccccc12	DT40 TDP1 no CPT 5.2µM, TDP1 cell CPT 6.5µM
CC1Nc2ncnc(N3CCOCC3)c2N(Cc2ccc(Cl)cc2)C1=O (stereo unspecified)	DT40 TDP1 no CPT inconclusive, TGFb SMAD3 inh inconclusive
O=C(Nc1ccccc1)Nc1csc2ccccc12	HepG2 tox 17.8µM, DT40 TDP1 no CPT inconclusive, TGFb SMAD3 inh inconclusive, TDP1 cell CPT inconclusive
O=c1c2sc3ccccc3c2n(Cc2cccc(F)c2)c(=O)n1Cc1ccccc1	DT40 TDP1 no CPT 16.4µM, TDP1 cell CPT inconclusive
CCCCN(CC)CCCNC(=O)c1cc2c(=O)[nH]c3ccccc3c2n1C	S2 tox inconclusive, DT40 TDP1 no CPT inconclusive, TDP1 cell CPT inconclusive
COc1cc(/C=N/NC(=Nc2ccc(C)cc2)c2nc3ccccc3s2)ccc1O	ATXN2 expr inh inconclusive, DT40 TDP1 no CPT 15.8µM, TGFb SMAD3 inh inconclusive, TDP1 cell CPT 14.1µM
COC(=O)C1=C(C)N(Cc2ccco2)C(=O)N[C@H]1c1cccc(C(F)(F)F)c1	DT40 TDP1 no CPT inconclusive, TDP1 cell CPT inconclusive
CCN(CC)C(=O)c1c2c(nc3ccccc13)-c1ccccc1CC2	S2 tox inconclusive, DT40 TDP1 no CPT inconclusive, TDP1 cell CPT inconclusive
CCc1ccc(NC(=O)NCC2CCN(c3ccc(OC)cc3)C2)cc1 (stereo unspecified)	TDP1 cell CPT 9.2µM
O=C1c2ccccc2-c2c1c1ccccc1c(=O)n2-c1ccccc1	S2 tox inconclusive, DT40 TDP1 no CPT 12µM, TDP1 cell CPT 12µM
O=C(Nc1nonc1NC(=O)c1cccs1)c1cccs1	S2 tox inconclusive, ATXN2 expr inh inconclusive, DT40 TDP1 no CPT 23µM, TGFb SMAD3 inh inconclusive, TDP1 cell CPT 26µM
CCCCOc1ccc(C(=O)N2CCN(c3ccc(N4CCOCC4)nn3)CC2)cc1	ATXN2 expr inh inconclusive, DT40 TDP1 no CPT inconclusive, TDP1 cell CPT 23µM
O=C(Nc1ncccn1)c1ccc([N+](=O)[O-])o1	DT40 TDP1 no CPT inconclusive, TGFb SMAD3 inh inconclusive, TDP1 cell CPT inconclusive
COc1ccccc1C1=NOC(COc2ccc3c(C)cc(=O)oc3c2)C1 (stereo unspecified)	DT40 TDP1 no CPT 0.82µM, TGFb SMAD3 inh inconclusive, TDP1 cell CPT 0.82µM
COC(=O)c1ccc(NC(=O)C(=O)NCCc2csc(-c3ccc(F)cc3)n2)cc1	none
O=C1C(Cc2ccccc2)Nc2ncnc(N3CCCCC3)c2N1Cc1ccc(Cl)cc1 (stereo unspecified)	DT40 TDP1 no CPT 16µM, TGFb SMAD3 inh inconclusive, TDP1 cell CPT inconclusive
N#CC(C#N)=C1C=CC=CN1/C(=C\c1ccco1)C(=O)c1ccccc1	HepG2 tox 4µM, S2 tox inconclusive, ATXN2 expr inh inconclusive, DT40 TDP1 no CPT 1.5µM, TGFb SMAD3 inh 2.2µM, TDP1 cell CPT 1.3µM
Cc1cc(C(=O)COC(=O)CC2Sc3ccccc3NC2=O)c(C)n1-c1cccc(C(F)(F)F)c1 (stereo unspecified)	S2 tox inconclusive, DT40 TDP1 no CPT inconclusive, TDP1 cell CPT inconclusive (no result: ATXN2 expr inh)
Cc1ccc(NC(=O)C2CCCN2S(=O)(=O)c2cccc3cccnc23)cc1C (stereo unspecified)	DT40 TDP1 no CPT 21µM, TGFb SMAD3 inh inconclusive, TDP1 cell CPT inconclusive (no result: S2 tox, ATXN2 expr inh)
CC(C)CN(C(=O)COC(=O)Cc1c[nH]c2ccccc12)c1c(N)n(Cc2ccccc2)c(=O)[nH]c1=O	TDP1 cell CPT inconclusive
COCCNC(=O)/C(C#N)=C/c1c(N2CCN(c3cccc(Cl)c3)CC2)nc2c(C)cccn2c1=O	DT40 TDP1 no CPT 23µM, TGFb SMAD3 inh inconclusive, TDP1 cell CPT 16µM (no result: ATXN2 expr inh)
C/C(=N\NC(=O)c1cccc(C)c1O)c1ccc(NC(=O)Cc2ccccc2)cc1	none
C#Cc1cccc(Nc2nc(NCc3ccccc3)nc3ccsc23)c1	S2 tox inconclusive, ATXN2 expr inh inconclusive, DT40 TDP1 no CPT 10µM, TGFb SMAD3 inh inconclusive, TDP1 cell CPT 9.2µM
Nc1c(C(=O)NCc2ccccc2)nnn1Cc1cccc(Br)c1	DT40 TDP1 no CPT 5.8µM, TGFb SMAD3 inh inconclusive, TDP1 cell CPT 4.61µM (no result: S2 tox, ATXN2 expr inh)
Cc1ccc(C(=O)NCCCN2CCOCC2)o1	none (no result: S2 tox, ATXN2 expr inh)
Cc1noc(C)c1CSCC(=O)Nc1ccccc1N1CCCC1	DT40 TDP1 no CPT inconclusive
Cc1ccc(C2CC(=O)c3cnc(N4CCN(c5ccccc5)CC4)nc3C2)cc1 (stereo unspecified)	DT40 TDP1 no CPT 16µM, TDP1 cell CPT inconclusive
CO/N=C\CC(=O)Nc1ccc(Cl)cc1Cl	DT40 TDP1 no CPT 21µM, TDP1 cell CPT 12µM
O=C(CN1C(=O)COc2ccc(S(=O)(=O)N3CCCCCC3)cc21)NCCc1ccccc1	DT40 TDP1 no CPT inconclusive, TDP1 cell CPT inconclusive (no result: S2 tox, ATXN2 expr inh)
C=CCN=C1N[C@@H](c2ccccc2)C(C(=O)OC)=C(C)N1CC	TDP1 cell CPT inconclusive
Cc1cc(C)nc(N/C(=N\S(=O)(=O)Cc2ccccc2)Nc2ccccc2Br)n1	S2 tox inconclusive, DT40 TDP1 no CPT 21µM, TDP1 cell CPT 21µM
Cc1ccc(-c2ccc(CN3C(CC(C)C)C(=O)N(Cc4cn(CC5CCCCC5)nn4)CCS3(=O)=O)cc2)cc1 (stereo unspecified)	DT40 TDP1 no CPT 16µM, TDP1 cell CPT 21µM

Assay outcomes: PubChem BioAssay, National Center for Advancing Translational Sciences (NCATS)
